Screening results from PubChem.
Shown are actives, neighbours in structure and some others; about 2.4% of the full set was active somewhere.
Pol beta inh – inhibitors of human DNA polymerase beta | P06746 | Pol beta primer extension/strand displacement, fluorescence kinetic | Potency, µM (highest dose often 114 µM), for inactives: top-dose activity change, negative = inhibition, hits mostly inhibitors | 1.3% of 340,000 active | AID 485314; further: on the % scale 0 is the no-effect control and ±100 the full control effect
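Pol beta (10 nM) and compounds were preincubated 15 min at room temperature, then 50 nM substrate (final) started primer extension/strand displacement. Reads were taken at 0 and 10 min; concentration-response data were fitted to a four-parameter Hill equation.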
FEN1 inh – human FEN1 inhibition; P39748; 0.35% of 390,000 active; Recombinant FEN1 flap cleavage, fluorescence, 15 min; Potency, µM (series often up to 114 µM), for inactives: at the top dose activity change, negative = inhibition, hits mostly inhibitors; further: on the % scale 0 is the no-effect control and ±100 the full control effect; nearly all actives have a fitted effect of over 65% in size
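Read-out was taken twice, immediately and after 15 min, following addition of 50 nM substrate to 10 nM FEN1 that had sat with test compound for 15 min at room temperature. Curves came from a four-parameter Hill model.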
Pol iota inh – blocks human DNA polymerase iota activity | AID 588590 | 1% of 390,000 active | Q9UNA4 | Potency, µM (titrated, usually from 115 µM), inactives show top-dose activity, negative = inhibition, hits mostly inhibitors | Pol iota fluorescent replication assay, 10 min
Target sequence (Q9UNA4 whole entry, looked up): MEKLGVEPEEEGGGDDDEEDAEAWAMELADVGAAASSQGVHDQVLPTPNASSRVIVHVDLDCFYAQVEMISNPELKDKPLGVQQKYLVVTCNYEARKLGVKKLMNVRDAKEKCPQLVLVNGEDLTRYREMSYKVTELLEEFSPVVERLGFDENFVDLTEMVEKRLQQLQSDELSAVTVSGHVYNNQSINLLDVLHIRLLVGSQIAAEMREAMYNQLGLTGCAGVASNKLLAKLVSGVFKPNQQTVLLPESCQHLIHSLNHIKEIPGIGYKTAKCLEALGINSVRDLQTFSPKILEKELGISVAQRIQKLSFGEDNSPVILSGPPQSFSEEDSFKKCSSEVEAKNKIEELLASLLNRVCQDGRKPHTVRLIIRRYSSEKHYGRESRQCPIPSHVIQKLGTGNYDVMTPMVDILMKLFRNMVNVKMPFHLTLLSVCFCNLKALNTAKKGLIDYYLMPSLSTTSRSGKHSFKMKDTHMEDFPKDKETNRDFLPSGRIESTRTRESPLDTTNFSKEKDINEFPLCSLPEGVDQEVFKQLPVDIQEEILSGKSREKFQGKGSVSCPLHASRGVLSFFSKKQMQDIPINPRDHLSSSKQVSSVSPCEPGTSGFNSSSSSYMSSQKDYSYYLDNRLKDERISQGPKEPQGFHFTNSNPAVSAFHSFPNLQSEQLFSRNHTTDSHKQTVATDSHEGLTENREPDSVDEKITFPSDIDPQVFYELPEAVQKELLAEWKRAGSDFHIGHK
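Pol iota at 10 nM preincubated 15 min with compounds at room temperature; reaction started with fluorescent substrate, 50 nM final. Fluorescence read kinetically at 0 and 10 min; buffer-only wells as negative control.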
TDP1 block – TDP1 (human) enzyme inhibition; Potency, µM (doses to about 130 µM), inactives show at the top dose activity change, negative = inhibition, most hits filed as inhibitors; 0.28% of 350,000 active; recombinant TDP1, AlphaScreen DNA substrate cleavage; Q9NUW8; further: on the % scale 0 is the no-effect control and ±100 the full control effect; nearly all actives have a fitted effect of over 40% in size
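Steps: enzyme plus compound, 15 min RT; add biotin/phosphotyrosine-FITC oligonucleotide (15 nM final), react 5 min; add donor/acceptor beads (10 ug/ml final), 10 min; read AlphaScreen. Tdp1 at 1 nM final.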
POLK inh – inhibitors of human DNA polymerase kappa | Q9UBT6 | purified Pol kappa, fluorescent DNA synthesis assay, 10 min | Potency, µM (series often up to 107 µM), for inactives: at the highest dose activity, negative = inhibition, most hits filed as inhibitors | 0.53% of 400,000 active; further: on the % scale 0 is the no-effect control and ±100 the full control effect
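Kinetic fluorescence readout at 0 and 10 min followed reaction start with substrate at 50 nM final. Beforehand, enzyme (10 nM Pol kappa) stood 15 min with compound at room temperature; buffer-only wells were negative controls.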
POLH inh – blocks human DNA polymerase eta activity. 1.2% of 390,000 active. Potency, µM (top dose mostly 114 µM), inactives show top-dose activity change, negative = inhibition, hits mostly inhibitors. Q9Y253. recombinant Pol eta, fluorescent DNA replication assay; further: on the % scale 0 is the no-effect control and ±100 the full control effect
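Pol eta (10 nM) was preincubated with compounds for 15 min at room temperature, after which fluorescent replication substrate (50 nM final) was added to start the reaction. Fluorescence was read kinetically at 0 and 10 min.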
* = called active by the depositor; ? = inconclusive; . = not tested or not shown; ! = not confirmed by another sample; [ ] = dose if it differs, or a comment. The call rests on the fitted dose curve; in most records, active means well fitted curve in the direction sought with a large enough effect; inconclusive means small, poorly fitted or top-dose-only effect, or another doubt; inactive means no such curve, though single readings can be large; an effect the other way counts as inactive or inconclusive. Potency means the concentration at half of the fitted maximal effect.

SMILES | Pol beta inh | FEN1 inh | Pol iota inh | TDP1 block | POLK inh | POLH inh
CN(C)c1ccc(/C=C2\CCc3ccccc32)cc1 | . | 0% | -11% | . | 5% | .
CCN1CCN(Cc2ccc(NC(=O)c3ccc(C)c(/C=C/c4cnc(Nc5cc(N6CCNCC6)nc(C)n5)cn4)c3)cc2C(F)(F)F)CC1 | 11% | 13µM* | ? | . | -34% | 79µM*
O=C(N/N=C/c1ccc(O)cc1O)c1ccc(NC(=O)C2CCCCC2)cc1 | -5% | 5% | ? | -2% | -8% | 35µM*
O=C(Nc1nc2c(F)cc(F)cc2s1)c1ccc2c(c1)OCCO2 | 3% | -4% | 27% | 45µM* | 2%[60.1 µM] | .
O=C1CC(=Nc2ccc([N+](=O)[O-])cc2)NN1c1c(Cl)cc(Cl)cc1Cl | . | . | . | . | . | 79µM*
CCn1c(C)c(C)c2cc(C(=O)NCCCN3CCCCCC3)ccc21 | 5% | 7% | 89µM* | 10% | -12% | -6%
O=C1CCC/C1=C/Nc1ccc(Cl)cc1 | -9% | -3% | -13% | 3% | -2% | -6%
Cc1cccc(Nc2nn3c(=O)c4cc5c(cc4nc3s2)OCO5)c1 | 3.2µM* | 4% | -2% | . | -8% | -5%
COc1ccc(/C=C(\C#N)C(=O)NCCc2ccccc2)cc1OCc1ccccc1 | -3% | -7% | 10% | 3% | 2% | -21%
COc1cc(C2CC(=O)c3c(O)cc(O)cc3O2)ccc1O (configuration not stated) | ? | -7% | 24% | 5% | 11% | -24%
COc1ccccc1CN1CCC2(CC1)CCN(C(=O)c1cccc(F)c1)CC2 | . | . | . | . | 3%[60.1 µM] | .
O=C(O)c1ccc(NC(CSCc2ccc(F)cc2)C(=O)O)c([N+](=O)[O-])c1 (configuration not stated) | 3% | 2% | 79µM* | 7% | -15% | -1%
CC(=O)c1c(CC(=O)O)[nH]n(-c2nc3ccccc3s2)c1=O | 32µM* | -23% | ? | . | ? | 50µM*
CNc1ccccc1 | . | -7% | -6% | 0% | -3% | -13%
CCCN(CCC)c1ccc(/C=C/c2ccnc3ccccc23)cc1 | . | -1% | 24% | . | -1% | .
Cc1occc1C(=O)NCc1ccc(C(=O)O)o1 | 1% | -5% | -5% | -2% | -2% | 56µM*
N#C/C(=C(/O)c1ccc(-c2cccc([N+](=O)[O-])c2)o1)c1nc2ccccc2s1 | -23% | -10% | 50µM* | 8% | ? | 18µM*
Cc1ccc(OCC(=O)Nc2cc(NC(=O)COc3ccc(C)c(C)c3)cc(C(=O)O)c2)cc1C | 50µM* | ? | -15% | . | -20% | ?
Cc1ccc(-c2ccc(=O)n(CC(=O)N3CCN(c4cccc(C)c4)C(C)C3)n2)cc1 (configuration not stated) | 4% | -3% | 79µM* | 8% | -12% | -18%
CC(C)N1CCC(N2CCN(C3CCCC3)CC2CCO)CC1 (configuration not stated) | 17% | -4% | 61% | 0% | 1% | -20%
Cc1cc2ccc(Cl)nc2nc1C | . | 17% | 34% | . | 5% | .
CCOC(=O)c1cc2c(=O)n3ccccc3nc2n(Cc2ccco2)c1=NC(=O)c1ccc(OC)cc1 | 33% | 79µM*! | 22µM*! | -8% | ? | -16%
O=C(CSc1nc2sccc2c(=O)[nH]1)N1CCN(c2ccccc2)CC1 | 25µM* | 1% | ? | . | ? | 50µM*
CCOc1ccc(Br)cc1C1C(C(=O)OC)=C(C)NC2=C1C(=O)c1ccccc12 (configuration not stated) | 4% | -14% | -6% | . | 0% | -6%
Cc1nnc(N/N=C/c2cc(C)n(-c3ccc(F)cc3)c2C)n1N | -1% | -1% | ? | 3% | -27% | -5%
SMILES | Pol beta inh | FEN1 inh | Pol iota inh | TDP1 block | POLK inh | POLH inh
O=C(CCC(=O)N1CCN(c2ccc(O)cc2)CC1)c1cccs1 | ? | 11% | 71µM* | 4% | -12% | -21%
Cc1cc(N(C)C)c(C)cc1/C=C/c1ccnc2ccccc12 | . | -3% | 89µM* | . | -19% | .
Cc1cccc(S(=O)(=O)NC2CCN(C#N)C2)c1 (configuration not stated) | . | . | . | 0% | . | .
COc1ccc(-c2cc3ncc(C)n3c(Nc3ncccc3C(N)=O)n2)cc1OC | . | ? | . | . | -15%[60.1 µM] | .
Cc1ccc(C)c(NC(=O)CSc2nc(-c3ccccc3)c(C#N)c(=O)[nH]2)c1 | 56µM* | 9% | ? | 2% | -7% | -2%
CCOC(=O)/C=C/C(=O)N1CCc2ccccc21 | 30% | -2% | ? | 3% | -5% | 9%
CCCCCN1CC(O)=C(c2nc3ccccc3[nH]2)C1=N | 32µM* | 1% | 67% | -5% | -8% | 6%
CCCOc1ccc(C(C)=O)cc1CSc1nc(O)cc(=O)[nH]1 | ? | -16% | 35µM* | -1% | ? | -5%
Nc1cccc2nc3ccccc3cc12 | 8.9µM* | -2% | -15% | -5% | 8% | 14%
Cc1cccn2c(=O)c3cc(S(=O)(=O)c4ccccc4)c(=N)n(Cc4ccc(F)cc4)c3nc12 | 11% | -17% | 15% | 1% | 3% | -18%
Cc1c(NS(=O)(=O)c2cccc(C(=O)NCc3ccc(Cl)cc3)c2)c(=O)n(-c2ccccc2)n1C | ? | -8% | 15% | 3% | -11% | -2%
COc1ccc(C(C)(C)C)cc1NC(=O)COC(=O)c1ccc([N+](=O)[O-])o1 | -17% | 25µM* | ? | 10% | -5%[60.1 µM] | 23%
CCSc1nc(N)c(NC(=O)c2ccc(Br)o2)c(=O)[nH]1 | 21% | 7% | 28% | 2% | -7% | -11%
COc1cccc([C@@H]2Nc3ccc(C(=O)O)cc3[C@@H]3C=CC[C@@H]32)c1OC | 2% | -15% | 18% | -12% | 8%[60.1 µM] | 8%
CC1CC(OC(=O)c2ccccc2O)CC(C)(C)C1 (configuration not stated) | . | . | . | 6%[56.1 µM] | -7%[60.1 µM] | .
c1cc2c(cc1Cc1cncc(Cc3ccc4c(c3)OCO4)c1)OCO2 | . | -11% | 34% | . | -3% | .
